# PubChem BioAssay (EPA / NIEHS)
# Calls of active or inactive are those of the source. Rule for the calls: active = hit-call score of the fitted dose curve at least 0.9, where 1 is the maximum; inactive = score below 0.9.
# Read-out: Macrophage colony-stimulating factor (MCSF), CSF1 (gene 1435)
# Assay: BSK_CASM3C_MCSF: BioMAP Diversity Plus: CASM3C Assay for Macrophage colony-stimulating factor (MCSF) Biomarker Activity (AID 2283044);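 note: M-CSF protein amount quantified by ELISA after 24 h exposure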
# Settings: primary human coronary artery smooth muscle cells; actives raise or lower the signal
SMILES,outcome,AC50
CCC(C)(CC)c1cc(NC(=O)c2c(OC)cccc2OC)on1,inactive,–
Nn1cnnc1,inactive,–
CCCCCCCCOC(=O)c1ccccc1C(=O)OCCCCCCCC,inactive,–
Clc1ccc(Cl)cc1,inactive,–
Cc1ccccc1O,inactive,–
Cc1cc(-c2ccc(N)c(C)c2)ccc1N,inactive,–
CC#Cc1cc(C)nc(Nc2ccccc2)n1,inactive,–
CO/C=C(/C(=O)OC)c1ccccc1COc1cccc(C(F)(F)F)n1,inactive,–
ClC1=C(Cl)[C@]2(Cl)[C@@H]3[C@@H](Cl)[C@H]4O[C@H]4[C@@H]3C1(Cl)C2(Cl)Cl,inactive,–
C=CC(=O)NCNC(=O)C=C,inactive,–
CCCCCCCCCc1ccc(O)cc1,–,34.6 µM (active)
N#Cc1ccc(N(CC(N)=O)CC(F)(F)F)cc1C(F)(F)F,inactive,–
CCC(C)(c1ccc(O)cc1)c1ccc(O)cc1,inactive,–
O=C(N[C@H]1CN2CCC1CC2)c1cc2ccoc2cn1,inactive,–
ClC1=C(Cl)[C@]2(Cl)[C@@H]3[C@@H]4C[C@@H]([C@H]5O[C@@H]45)[C@@H]3[C@@]1(Cl)C2(Cl)Cl,inactive,–
O=C(NC(=O)c1cc(F)c(F)cc1Cl)Nc1cc(F)ccc1N1CCC(C(=O)O)CC1,inactive,–
O=S(=O)(O)C(F)(F)C(F)(F)C(F)(F)C(F)(F)C(F)(F)C(F)(F)F,inactive,–
C1CC2OC2CC1C1CO1 (stereo not given),inactive,–
ClC1=C(Cl)[C@]2(Cl)[C@@H]3[C@H]4C[C@H]([C@@H]5O[C@H]45)[C@@H]3[C@@]1(Cl)C2(Cl)Cl,inactive,–
C[C@]12CCC(=O)C=C1CC[C@@H]1[C@@H]2CC[C@]2(C)C(=O)CC[C@@H]12,inactive,–
